Screening data from PubChem BioAssay.
The entries come from a sample that favours hits as a whole.
Pf Dd2 inh – inhibitors of Plasmodium falciparum Dd2 growth | AID 1347417 | 120,000 compounds, 4.3% hits | Potency, µM (series often up to 28.9 µM), without a hit: top-dose activity, negative = inhibition, most hits filed as inhibitors | P. falciparum Dd2 growth, SYBR Green, 72 h; active = well fitted inhibition curve with a large enough effect;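 note: plate controls were DMSO vehicle for no effect and reference drug for full effect; nearly all actives have a fitted effect of over 65% in size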
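Infected erythrocytes (Dd2, 0.3% parasitemia, 2.5% hematocrit final) are added to compound in RPMI-1640/Albumax II medium, grown 72 h at 37C in low oxygen, then lysed with saponin/Triton-X containing SYBR Green and read by fluorescence.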
The depositor's hits bear a star; [ ] = remark or other dose. Potency is the fitted concentration of half-maximal effect.

Screening CC(C)OCCCNC(=O)C1Cn2cccc2C(=O)N1Cc1ccccc1 (centres undefined) returned Pf Dd2 inh 9%.
`O=C1[C@@H]2C[C@@H](CN2C(=O)c2ccccc2)Oc2ccccc2N1CC1CC1` gave Pf Dd2 inh 5%[44.1 µM].
For COC(=O)CNC(=O)C1CCc2nnc(C3CCN(C(=O)c4ccccc4)CC3)n21 (centres undefined) the results were Pf Dd2 inh 15%.
CN(C)CCCNC(=O)C[C@H]1NC(=O)c2ccccc2NC1=O was read as Pf Dd2 inh 4%.
`Cn1cnnc1-c1nn(C)c2c1CN(C(=O)c1n[nH]c(=O)c3ccccc13)CC2` gave Pf Dd2 inh 12%.
`CCOC(=O)N1CCc2c(sc3c2c(=O)n(CCc2ccccc2)c(=O)n3CC(=O)Nc2cccc(C)c2)C1` gave Pf Dd2 inh inactive.
For Nc1ncc(-c2ccc(-c3cc(NC4CCCC4)nc4[nH]ccc34)cc2)[nH]1 the results were Pf Dd2 inh 8.9µM*.
O=C(Nc1onc2c1CCCC2)c1ccccc1 was read as Pf Dd2 inh -6%.
Screening Cc1ccc(-c2nnc(C3CN(C(=O)CC4CCCCC4)CC34CCOCC4)o2)cc1 (centres undefined) returned Pf Dd2 inh inactive.
`COc1ccccc1NC(=O)c1c(NCc2sccc2C)sc2c1CCCCC2` gave Pf Dd2 inh 11µM*.
`Cc1ccc2nc(C3CCCN(Cc4cccc(-c5cccnc5)c4)C3)[nH]c(=O)c2c1` (centres undefined) gave Pf Dd2 inh 6.3µM*.
Screening O=C1C(O)C2(CCCCC2)N1C1CCN(Cc2ccncc2F)CC1 (centres undefined) returned Pf Dd2 inh -14%.
Screening C[C@]1(O)CCN(C(=O)Cc2ccc3c(c2)OCO3)C[C@@H]1O returned Pf Dd2 inh -8%.
Screening O=C([C@@H]1C[C@H](F)CN1C(=O)c1ccc(F)cc1)N1CCOCC1 returned Pf Dd2 inh 11%.
`COc1ccc(C(CNC(=O)Cc2ccc(Cl)cc2)N2CCOCC2)cc1` (centres undefined) gave Pf Dd2 inh inactive.
For COCCOc1ccc2c(n1)CCN(C(=O)c1ccccc1OC)C2 the results were Pf Dd2 inh -12%.
COc1ccc(Cn2ccc3nc(C)c(C(=O)N4CCN(c5ccccc5)CC4)cc3c2=O)cc1 was read as Pf Dd2 inh 14%.
CCCCN(CCCC)CCNC(=O)c1cn(CC)c2ccc(S(=O)(=O)N(C)C3CCCCC3)cc2c1=O was read as Pf Dd2 inh -18%.
Screening O=C(CC1CCCCN(Cc2ccccc2)C1=O)NC1CCCCCC1 (centres undefined) returned Pf Dd2 inh inactive.
For Cc1ccc(C(=O)NC[C@H]2O[C@@H](CC(=O)NC3CC3)[C@H](O)[C@@H]2O)cc1 the results were Pf Dd2 inh 3%[44.1 µM].
For CC(C)C[C@@H]1N[C@H](C(=O)NC2CCCC2)Cc2cn(Cc3nccn3C)c3cccc1c23 the results were Pf Dd2 inh -5%[44.1 µM].
`O=S(=O)(c1cccs1)N1CC(c2noc(C3CCCN3CC3CC3)n2)C1` (centres undefined) gave Pf Dd2 inh 2.8µM*.
Screening CCS(=O)(=O)N(C1CC1)C1CCOC2(CCN(C(=O)c3ccc(F)cc3)CC2)C1 (centres undefined) returned Pf Dd2 inh 45%.
Screening O=C(Nc1ccccc1)N[C@H]1C[C@H]2C(=O)NC[C@@H](CCC(=O)N3CCCCC3)N2C1 returned Pf Dd2 inh inactive.
`CNC(=O)[C@H]1C[C@H](Oc2cccnc2)CN1C(=O)NCc1ccc(F)cc1` gave Pf Dd2 inh -5%.
For CCc1ccccc1NC(=O)N1CCC2(CC1)C(=O)N(CC(=O)NC(C)C)CN2c1ccccc1 the results were Pf Dd2 inh 0%.
O=C(Cn1ccn2nc(-c3ccc(F)cc3)c(CO)c2c1=O)NCCCc1ccccc1 was read as Pf Dd2 inh inactive.
For COc1cccc(C(=O)NCC2CCCN(Cc3cnn(C)c3C)C2)c1OC (centres undefined) the results were Pf Dd2 inh -4%.
CCNC(=O)N1CC(Oc2cccc(-c3nc(-c4ccccc4)no3)c2)C1 was read as Pf Dd2 inh 1.3µM*.
Screening COc1ccc(CN2CCC3(CC2)CNC(=O)c2ccccc2O3)cc1 returned Pf Dd2 inh 1%.
Screening COc1ccc(-c2ccc3c(c2)C(=O)N2C[C@@H](NS(=O)(=O)c4ccc(F)cc4)C[C@H]2C(=O)N3)cc1 returned Pf Dd2 inh -18%.
For Cc1ccc(C2Cn3nnc(C(=O)N4CCN(C(=O)c5ccccc5)CC4)c3CO2)cc1 (centres undefined) the results were Pf Dd2 inh inactive.
COc1ccc(-c2c(C)c3ccc(O)c(CN4CCCC(C)C4)c3oc2=O)cc1OC (centres undefined) was read as Pf Dd2 inh 11µM*.
`CC1CCC(Nc2ncnc3onc(-c4ccc(Cl)cc4)c23)CC1` (centres undefined) gave Pf Dd2 inh 4.5µM*.
`Cc1ccc(NCc2cccn2-c2nnc(N3CCC(C(=O)NCc4ccc(OC(C)C)cc4)CC3)s2)cc1` gave Pf Dd2 inh -28%.
`CC(C)Cn1cnc2cccnc21` gave Pf Dd2 inh 11%[44.1 µM].
`COc1ccccc1OC1CCN(Cc2cc3n(n2)CCNC3)CC1` gave Pf Dd2 inh -16%.
Screening COc1cccc(N2C(=O)NC(=NC3CCCC3)C23CCN(C(=O)c2ccccc2)C3)c1 (centres undefined) returned Pf Dd2 inh -21%.
